Rows were chosen to be rich in hits. Some 10% of all compounds tested hit in one or more screens of this group.
FLuc inh: Firefly luciferase inhibition profiling of diverse chemical library using quantitative high-throughput screening; Luciferin 4-monooxygenase (Photinus pyralis), P08659; purified P. pyralis luciferase, luminescence, biochemical; Potency, µM (doses to about 115 µM), most hits filed as inhibitors; 76,000 tested, 2.5% active; AID 1347043, 2019; further: nearly all actives have a fitted effect of over 65% in size
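Inhibitors were tested against purified firefly luciferase in a biochemical, low-substrate format (both substrates at 10uM) and luminescence measured with a CCD imager.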
hNpr1 antagonist: Natriuretic polypeptide receptor (hNpr1) antagonism - Primary qHTS; 76,000 tested, 1.6% active; AID 1347048, 2019; HEK293 hNpr1 GloSensor cGMP, ANP-stimulated luminescence; Atrial natriuretic peptide receptor 1 (Homo sapiens), P16066; Potency, µM (doses to about 46.3 µM), for inactives: at the top dose activity change, negative = inhibition, usual class: inhibitors; calls by dose curve; further: nearly all actives have a fitted effect of over 60% in size
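HEK293 cells stably expressing human Npr1 and cGMP GloSensor pGS-40F, loaded 2 h with 2% GloSensor reagent, given compound 30 min at room temperature. Luminescence read before and 20 min after 0.1 nM hNppA.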
3T3 cytotox: Cytotoxic Profiling in NIH 3T3 Cell Line of Diverse Libraries Using Quantitative High-Throughput Screening. NIH 3T3 viability, CellTiter-Glo ATP luminescence, 48-72 h. Potency, µM (series often up to 96.7 µM), without a hit: at the highest dose activity change, negative = cytotoxicity, hits mostly inhibitors. 94,000 tested, 4.3% active; further: nearly all actives have a fitted effect of over 55% in size
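ATP-dependent luminescence (CellTiter-Glo) served as the viability signal for NIH 3T3 cells treated with compound for 48 or 72 hr at 37 °C.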
GPT2 inhibitor: Primary qHTS assay for inhibitors of Glutamate pyruvate transaminase 2 (GPT2) | 100,000 tested, 0.25% active | Recombinant GPT2, coupled pyruvate oxidase/HRP Amplex Red fluorescence | Alanine aminotransferase 2 (Homo sapiens), Q8TD30 | Potency, µM (top dose mostly 57.7 µM), for inactives: top-dose activity change, negative = inhibition, hits mostly inhibitors; further: nearly all actives have a fitted effect of over 60% in size
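Fluorescence of coupled pyruvate oxidase/HRP/Amplex Red system (50uM Amplex, 30 min, dark) reports pyruvate formed by GPT2. Enzyme reaction: 10ng/uL GPT2, 2mM L-alanine, 250uM a-KG, 30 min room temperature, pH 7.5; 50uM AOA control.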
HEK cytotox: Cytotoxic Profiling in HEK 293 Cell Line of Diverse Libraries Using Quantitative High-Throughput Screening; HEK 293 viability, ATP luminescence (CellTiter-Glo), 48-72 h; AID 1345083, 2018; Potency, µM (titrated, usually from 115 µM), inactives show at the highest dose activity change, negative = cytotoxicity, actives largely listed as inhibitors; 94,000 tested, 6.6% active; further: nearly all actives have a fitted effect of over 60% in size
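Cells seeded first (HEK 293, 250 cells/well), then compound added by pintool. Incubation ran 48 or 72 hr at 37 degree Celsius. CellTiter-Glo was added and luminescence imaged after 10 min at room temperature.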
* = called active by the depositor; i = inactive; ? = inconclusive; . = no result shown; ! = not active in a repeat; [ ] = remark or other dose. Unless noted, the call rests on the fitted dose curve; in most records, active means well fitted curve in the direction sought with a large enough effect; inconclusive means small, poorly fitted or top-dose-only effect, or another doubt; inactive means no such curve, though single readings can be large; an effect the other way counts as inactive or inconclusive. On the % scale 0 is the no-effect control and ±100 the full control effect; potency means the concentration at half of the fitted maximal effect.

SMILES	FLuc inh	hNpr1 antagonist	3T3 cytotox	GPT2 inhibitor	HEK cytotox
COc1cccc(-c2cc3c(=O)n(CCNC(=O)c4ccoc4)ccn3n2)c1	?	-21%	-13%	-7%	45µM*
O=C1CC2(CCN(C(=O)C3CCN(C(=O)c4ccc(F)cc4)CC3)CC2)Oc2ccccc2N1	.	.	-25%	i	?
COc1ccc(Nc2ccnc(N3CCN(C(=O)c4ccccc4OC)CC3)n2)cc1	.	.	?	i	?
CN1CCC(Oc2ncccc2NC(=O)c2ccncc2)C1 (centres undefined)	i	-1%	i	-14%	6%
O=C1c2cnc(-c3ccc(F)cc3)nc2OCCN1Cc1ccc(F)cc1F	i	-11%[70.6 µM]	?	i	?
COc1ncccc1-c1nccc2c(=O)cc(N(C)c3ccccc3)oc12	i	-2%[70.6 µM]	35µM*	i	?
COc1cccc(-c2cnc3n[nH]c(-c4ccc5c(c4)OCO5)c3n2)c1	i	-11%[70.6 µM]	50µM*	0%[88.5 µM]	?
CC(=O)Nc1cccc(-c2ncc3c(n2)OCCN(CC2CC2)C3=O)c1	50µM*	0%[70.6 µM]	?	i	-9%[172 µM]
CCC(=O)N1CC(Oc2ccccc2-c2nc(C3CC3)no2)C1	.	.	-16%	i	-2%
O=S(=O)(N[C@H]1CO[C@H]2[C@@H]1OC[C@@H]2n1cc(CC2CCCCC2)nn1)c1cccs1	i	-26%	?	-8%	79µM*
O=C(c1ccc(Cl)cc1)N1CCC2(CC1)C(=O)NCN2CCc1ccc(Cl)cc1	.	.	?	3%	40µM*
Cc1ccc(C)c(OCC(=O)c2ccc3c(c2)N(C(C)C(=O)NCC2CCCO2)C(=O)CO3)c1 (centres undefined)	i	6%	-22%	-5%	45µM*
O=C(c1ccc(F)cc1)N1CCN(c2nccc(Nc3ccccc3F)n2)CC1	.	.	32µM*	-13%	40µM*
O=C(c1cccc(F)c1)N1CCC(Cc2nc(-c3cnccn3)no2)CC1	i	-2%	-20%	-7%	-23%
Cc1ccc(Nc2ccnc(N3CCN(C(=O)c4ccccc4C)CC3)n2)cc1	.	.	35µM*	-3%	40µM*
CC1(COc2cccnc2)COc2ccc(C(=O)Nc3ccc4[nH]ccc4c3)cc2N1 (centres undefined)	40µM*	-13%[70.6 µM]	89µM*	5%[88.5 µM]	?
CN1CCCN(C(=O)c2ccc(F)cc2)c2ccccc21	i	1%	?	i	-18%
O=C(CCC1CCCN(Cc2cnc(-c3ccccc3)s2)C1)Nc1ccccc1F (centres undefined)	i	?	?	-3%	?
C[C@H]1[C@@H]2[C@@H](O)C([C@H](C)C(=O)N3CCCCC3)CC[C@@]2(C)CC[C@@H]1NC(=O)c1ccccn1 (some centres undefined)	i	-4%	-28%	?	-9%
CC1(C)[C@H](Cc2cc(-c3ccc(F)cc3)on2)C[C@@H]1NCc1cccnc1	?	11µM*	?	-4%[88.5 µM]	?
CC(=O)NCCNC(=O)c1ccc(-c2cncnc2)cc1	.	.	-18%[138 µM]	.	-8%[172 µM]
c1ccc2c(c1)CC(N1CCC(CN(Cc3ccc4nonc4c3)CC3CCCO3)CC1)C2 (centres undefined)	i	5%	-29%	i	?
CCCNc1cc(N2CCC(CCC(=O)N3CCN(c4ccc(F)cc4)CC3)CC2)ncn1	?	11µM*	20µM*	i	?
Cc1noc(C)c1[S+](=O)([O-])N1CCCC2(CC(c3cccc(C(F)(F)F)c3)=NO2)C1 (centres undefined)	i	-15%	-13%	-8%	35µM*
O=C(Nc1cccnc1)c1nc2c(o1)CCN(CCCc1ccccc1)CC2	i	-3%[70.6 µM]	?	3%[88.5 µM]	?
CC(C)c1nccn1CCCNC(=O)c1ccc(N2CCC(CO)CC2)nc1	i	0%	-22%	-5%	-7%
CC(=O)c1cccc(NC(=O)Cn2c(-c3ccc(F)cc3)nc(C)cc2=O)c1	i	-14%	-25%	i	45µM*

Compound activity deposited in PubChem by National Center for Advancing Translational Sciences (NCATS).
